# Experimental data reported in PubChem BioAssay (Tox21).
# Unmarked numbers belong to inactive results. Inconclusive results are not listed. Entries that show only a call come without a potency. Activity calls are given as the source filed them. Unless noted, the call rests on the fitted dose curve.
# Assays:
# [1] = Nuclear factor erythroid 2-related factor 2/antioxidant responsive element (Nrf2/ARE) small molecule agonists: qHTS cell viability counter screen in human keratinocytes (AID 1919968; active means well fitted curve in the direction sought with a large enough effect in the repeat runs; an effect the other way counts as inactive or inconclusive; further: nearly all actives have a fitted effect of over 55% in size)
# Outline: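 Stably transfected HaCaT (KeratinoSens), 1,500/well. Test agents in DMSO were applied for 23 h, 37 C/5% CO2. CellTiter-Fluor was incubated 1 h before the fluorescence read.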
# [2] = Nuclear factor erythroid 2-related factor 2/antioxidant responsive element (Nrf2/ARE) small molecule agonists: luciferase reporter gene qHTS assay in human keratinocytes (AID 1919969); further: nearly all actives have a fitted effect of over 35% in size; further: potency means the concentration at half of the fitted maximal effect
# [3] = target: Gonadotropin-releasing hormone receptor (Homo sapiens) (UniProt P30968); experiment: Human gonadotropin-releasing hormone receptor (GnRHR) small molecule agonists, calcium flux assay in GnRHR-HEK293 cells (AID 1920063); further: nearly all actives have a fitted effect of over 35% in size
# Gonadotropin-releasing hormone receptor (Homo sapiens), sequence (P30968 whole entry, looked up): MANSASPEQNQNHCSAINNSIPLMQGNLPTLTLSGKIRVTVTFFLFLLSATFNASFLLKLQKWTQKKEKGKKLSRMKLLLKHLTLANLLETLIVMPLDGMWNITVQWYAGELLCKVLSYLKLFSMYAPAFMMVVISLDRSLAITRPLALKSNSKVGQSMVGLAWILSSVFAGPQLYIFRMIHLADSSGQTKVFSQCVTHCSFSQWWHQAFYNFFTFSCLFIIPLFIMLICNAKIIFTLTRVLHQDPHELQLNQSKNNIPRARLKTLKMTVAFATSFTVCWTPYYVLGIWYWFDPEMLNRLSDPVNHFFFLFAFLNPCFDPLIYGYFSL
# Outline: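 Stable human GnRHR HEK293 line. 18 h plating, then calcium dye for 1 h at 37 C. Agonist-mode compound addition from DMSO stocks; fluorescence monitored 3 min.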
# [4] = target: KiSS-1 receptor (Homo sapiens) (UniProt Q969F8); experiment: Human kisspeptin (KISS1R) small molecule agonists, calcium flux assay in KISS1R-HEK293 cells (AID 1920064; active means well fitted curve in the direction sought with a large enough effect in the repeat runs; an effect the other way counts as inactive or inconclusive)
# KiSS-1 receptor (Homo sapiens), sequence (Q969F8 whole entry, looked up): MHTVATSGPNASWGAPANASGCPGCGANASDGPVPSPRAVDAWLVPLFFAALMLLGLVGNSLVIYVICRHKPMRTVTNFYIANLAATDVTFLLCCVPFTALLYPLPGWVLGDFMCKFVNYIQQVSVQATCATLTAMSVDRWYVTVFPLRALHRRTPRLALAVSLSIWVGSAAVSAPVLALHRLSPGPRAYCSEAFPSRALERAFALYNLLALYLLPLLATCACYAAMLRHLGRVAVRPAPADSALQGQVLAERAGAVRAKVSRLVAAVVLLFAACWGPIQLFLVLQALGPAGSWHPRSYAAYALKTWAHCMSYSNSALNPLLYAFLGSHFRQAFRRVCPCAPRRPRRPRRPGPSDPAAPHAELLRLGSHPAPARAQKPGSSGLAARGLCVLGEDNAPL
# Outline: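 After overnight (18 h) culture at 37 C/5% CO2, human KISS1R-HEK293 cells received calcium dye for 1 h, then test compound; emission at 540 nm (excitation 480 nm) was tracked for 3 min.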
# [5] = G protein-coupled receptor (GPCR) small molecule agonists, calcium flux assay: HEK293 wild type cell line counter screen (AID 1920065)
# Outline: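 Following 18 h incubation at 37 C/5% CO2, plates got calcium dye for 1 h; compounds, ATP or DMSO were then pinned in and fluorescence followed kinetically (480/540 nm).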
# [6] = p53 small molecule agonists, cell-based qHTS assay with rat liver microsomes (AID 1963578)
# Outline: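 Rat liver microsome activation: microsomes 0.5 mg/mL, NADPH 0.5 mg/mL final; p53RE-bla cells, 16 h 37 C; LiveBLAzer readout, 2 h RT dark.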
# [7] = p53 small molecule agonists, cell-based qHTS assay with human liver microsomes: qHTS cell viability counter screen (AID 1963579); further: nearly all actives have a fitted effect of over 45% in size
# Outline: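 Luminescent CellTiter-Glo read-out, 30 min at room temperature, gauged cytotoxicity in p53RE-bla cells exposed 16 h at 37 C to DMSO-dissolved compounds with metabolic activation by human liver microsomes and NADPH, each 0.5 mg/mL final.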
# [8] = p53 small molecule agonists, cell-based qHTS assay with rat liver microsomes: qHTS cell viability counter screen (AID 1963580); further: nearly all actives have a fitted effect of over 45% in size
# Outline: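 Counter screen for cytotoxicity under metabolic activation: rat liver microsomes and NADPH, 0.5 mg/mL final each, added with compounds to p53RE-bla HCT-116 cells; 16 h at 37 C, then ATP luminescence read.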
# [9] = p53 small molecule agonists, cell-based qHTS assay: qHTS cell viability counter screen (AID 1963581); further: nearly all actives have a fitted effect of over 45% in size
# Outline: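 qHTS counter screen: 16 h compound exposure at 37 C of p53RE-bla HCT-116 cells (4,000 per well, seeded 5 h prior), cell viability by ATP luminescence.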
# [10] = p53 small molecule agonists, cell-based qHTS assay (AID 1963582; active means well fitted activation curve with a large enough effect in the signal ratio in the repeat runs, not every such curve was filed as active; the % refers to the signal ratio)
# Outline: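 Measured: fluorescence from cleaved LiveBLAzer substrate. System: p53RE-bla cells, 16 h compound treatment at 37 C, 2 h substrate step at room temperature.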
# [11] = target: 5-hydroxytryptamine receptor 2A (Homo sapiens) (UniProt P28223); experiment: 5-hydroxytryptamine receptor 2A (HTR2A) small molecule antagonists, cell-based qHTS assay (AID 1963586); further: nearly all actives have a fitted effect of over 45% in size
# 5-hydroxytryptamine receptor 2A (Homo sapiens), sequence (P28223 whole entry, looked up): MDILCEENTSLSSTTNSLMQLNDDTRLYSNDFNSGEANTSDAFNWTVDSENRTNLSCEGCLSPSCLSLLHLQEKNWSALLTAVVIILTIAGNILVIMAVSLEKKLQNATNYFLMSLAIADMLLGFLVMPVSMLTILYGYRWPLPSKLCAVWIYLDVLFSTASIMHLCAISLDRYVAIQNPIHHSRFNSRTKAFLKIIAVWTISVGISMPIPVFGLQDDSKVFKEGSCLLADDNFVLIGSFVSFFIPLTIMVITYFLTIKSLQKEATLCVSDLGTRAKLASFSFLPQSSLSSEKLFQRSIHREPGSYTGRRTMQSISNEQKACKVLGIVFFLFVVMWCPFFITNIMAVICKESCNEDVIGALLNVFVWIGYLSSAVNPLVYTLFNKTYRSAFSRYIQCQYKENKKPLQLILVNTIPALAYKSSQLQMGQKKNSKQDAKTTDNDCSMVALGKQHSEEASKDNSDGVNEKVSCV
# Outline: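 CHO cells stably expressing human HTR2A were plated for 18 h at 37 C, then loaded with calcium dye for 1 h. Compounds were preincubated 5 min at room temperature before DOI (4 nM solution) was added. Kinetic fluorescence was read for 3 min.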
# [12] = target: 5-hydroxytryptamine receptor 2A (Homo sapiens) (UniProt P28223); experiment: 5-hydroxytryptamine receptor 2A (HTR2A) small molecule agonists, cell-based qHTS assay (AID 1963587); further: nearly all actives have a fitted effect of over 30% in size
# Outline: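 HTR2A-CHO cells, plated 18 h at 37 C/5% CO2, dye-loaded 1 h at 37 C; compounds in DMSO added by pin tool (agonist mode). Intracellular calcium flux read as kinetic fluorescence on FDSS over 2 min at 1 s intervals.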
# [13] = target: Muscarinic acetylcholine receptor M1 (Homo sapiens) (UniProt P11229); experiment: Cholinergic receptor muscarinic 1 (CHRM1) small molecule antagonists, cell-based qHTS assay (AID 1963588); further: nearly all actives have a fitted effect of over 40% in size
# Muscarinic acetylcholine receptor M1 (Homo sapiens), sequence (P11229 whole entry, looked up): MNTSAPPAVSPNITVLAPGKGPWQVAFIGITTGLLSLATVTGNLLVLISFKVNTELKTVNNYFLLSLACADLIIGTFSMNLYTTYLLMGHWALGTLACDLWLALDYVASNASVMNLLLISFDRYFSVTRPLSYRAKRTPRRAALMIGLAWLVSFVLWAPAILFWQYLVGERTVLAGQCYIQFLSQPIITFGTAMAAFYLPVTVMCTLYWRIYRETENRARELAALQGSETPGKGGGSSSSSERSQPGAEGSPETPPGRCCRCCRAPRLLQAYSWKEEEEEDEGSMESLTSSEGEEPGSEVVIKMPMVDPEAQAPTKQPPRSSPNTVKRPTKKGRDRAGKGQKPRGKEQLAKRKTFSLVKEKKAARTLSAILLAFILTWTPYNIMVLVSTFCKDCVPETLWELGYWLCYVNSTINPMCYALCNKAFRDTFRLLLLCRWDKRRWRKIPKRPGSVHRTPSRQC
# Outline: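 Compounds were tested at 15 concentrations in three independent runs. Dye-loaded CHRM1-CHO cells were exposed 5 min at room temperature before stimulation by acetylcholine added at 50nM. Intracellular calcium was read kinetically on FDSS for 3 min.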
# [14] = target: Muscarinic acetylcholine receptor M1 (Homo sapiens) (UniProt P11229); experiment: Cholinergic receptor muscarinic 1 (CHRM1) small molecule agonists, cell-based qHTS assay (AID 1963589); further: nearly all actives have a fitted effect of over 35% in size
# Outline: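 Kinetic fluorescence (1 s intervals) of calcium-sensitive dye in human M1 CHO cells after compound addition; cells pre-incubated 18 h at 37 C/5% CO2 and dye-loaded 1 h.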
# [15] = cAMP Responsive Elements (CRE) small molecule agonists, cell-based qHTS assay (AID 1963590)
# Outline: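 Test agents in DMSO were incubated 3 h at 37 C/5% CO2 with CRE-bla HEK 293T cells seeded 18 h earlier; LiveBLAzer B/G FRET substrate was added and read after 2 h at room temperature.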
# [16] = cAMP Responsive Elements (CRE) small molecule antagonists, cell-based qHTS assay (AID 1963591; active means well fitted inhibition curve with a large enough effect in the signal ratio in the repeat runs, not every such curve was filed as active; the % refers to the signal ratio)
# Outline: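 Reporter line CRE-bla HEK 293T in dialyzed-FBS DMEM; cells preincubated 18 h, treated 3 h with compound plus NKH477 (0.25 uM final); LiveBLAzer FRET, 2 h RT.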
# [17] = target: Beta-2 adrenergic receptor (Homo sapiens) (UniProt P07550); experiment: Adrenergic beta2 receptor (ADRB2) small molecule antagonists, cell-based qHTS assay (AID 1963592); further: series mostly up to about 92 µM; nearly all actives have a fitted effect of over 50% in size
# Beta-2 adrenergic receptor (Homo sapiens), sequence (P07550 whole entry, looked up): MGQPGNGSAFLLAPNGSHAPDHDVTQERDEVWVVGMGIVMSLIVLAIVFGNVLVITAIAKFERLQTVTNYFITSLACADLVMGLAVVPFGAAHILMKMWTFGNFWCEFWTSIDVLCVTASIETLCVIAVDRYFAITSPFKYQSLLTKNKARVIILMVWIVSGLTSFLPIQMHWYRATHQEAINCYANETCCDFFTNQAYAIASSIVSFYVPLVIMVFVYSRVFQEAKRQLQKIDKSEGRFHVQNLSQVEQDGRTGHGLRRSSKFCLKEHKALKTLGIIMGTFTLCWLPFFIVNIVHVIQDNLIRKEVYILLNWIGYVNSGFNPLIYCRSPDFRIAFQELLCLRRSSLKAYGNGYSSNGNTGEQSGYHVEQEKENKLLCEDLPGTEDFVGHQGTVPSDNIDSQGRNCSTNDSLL
# Outline: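 Assay format: CHO-ADRB2 cells, 18-20hr seeding at 37C/5% CO2, then compound plus 1nM isoproterenol agonist mix for 0.5hr RT. Homogeneous time-resolved fluorescence cAMP detection after 1hr, expressed as 665/615 nm ratio.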
# [18] = target: D(2) dopamine receptor (Homo sapiens) (UniProt P14416); experiment: Dopamine D2 receptor (DRD2) small molecule agonists, cell-based qHTS assay (AID 1963594); further: nearly all actives have a fitted effect of over 35% in size
# D(2) dopamine receptor (Homo sapiens), sequence (P14416 whole entry, looked up): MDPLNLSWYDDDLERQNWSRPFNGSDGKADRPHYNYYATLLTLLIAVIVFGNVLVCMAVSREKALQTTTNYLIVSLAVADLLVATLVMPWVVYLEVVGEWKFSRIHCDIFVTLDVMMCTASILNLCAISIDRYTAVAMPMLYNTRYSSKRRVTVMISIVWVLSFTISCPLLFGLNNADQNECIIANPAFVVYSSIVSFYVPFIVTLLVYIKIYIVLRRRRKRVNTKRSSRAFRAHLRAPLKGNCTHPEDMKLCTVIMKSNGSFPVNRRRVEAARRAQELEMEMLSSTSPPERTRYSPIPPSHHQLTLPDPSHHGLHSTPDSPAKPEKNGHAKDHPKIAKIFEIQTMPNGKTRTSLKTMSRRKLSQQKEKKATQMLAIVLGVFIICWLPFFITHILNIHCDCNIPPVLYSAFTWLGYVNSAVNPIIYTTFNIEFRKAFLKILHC
# Outline: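 HEK293 cells stably expressing DRD2 were cultured 24 h at 37 C, then given Ro20-1724 (0.1 mM final) and compounds for 10 min at room temperature. NKH477 (200nM) was then added for 30 min. cAMP was read by HTRF.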
# [19] = target: D(2) dopamine receptor (Homo sapiens) (UniProt P14416); experiment: Dopamine D2 receptor (DRD2) small molecule antagonists, cell-based qHTS assay (AID 1963595; active means well fitted inhibition curve with a large enough effect in the signal ratio in the repeat runs, with a control signal flat; the % refers to the signal ratio)
# Outline: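 Stable D2 receptor HEK293 line, 24 h after seeding. Compound preincubated 10 min, then quinpirole (12 nM) with forskolin analogue NKH477 (200 nM), 30 min, room temperature. Detection by time-resolved FRET of cAMP.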
# [20] = target: Beta-2 adrenergic receptor (Homo sapiens) (UniProt P07550); experiment: Adrenergic beta2 receptor (ADRB2) small molecule agonists, cell-based qHTS assay (AID 1963593);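 further: CHO cells stably overexpressing human ADRB2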
# Outline: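 CHO cells stably over-expressing ADRB2 were plated overnight at 37C, then dosed with compounds plus a stimulation mix containing 100uM IBMX and 25uM Ro-20-1724 for 0.5hr at room temperature. cAMP was measured by HTRF competition, 1hr.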
smiles,measurement,setting,value
CC1(C)CC(=O)CC(C)(C)N1,Potency,[1],inactive
same,Potency,[2],inactive
same,Potency,[3],inactive
same,Potency,[4],inactive
same,Potency,[5],inactive
same,Potency,[6],inactive
same,Potency,[7],inactive
same,Potency,[8],inactive
same,Potency,[9],inactive
same,Potency,[10],inactive
same,Potency,[11],inactive
same,Potency,[12],inactive
same,Potency,[13],inactive
same,Potency,[14],inactive
same,Potency,[15],inactive
same,Potency,[16],inactive
same,Potency,[17],inactive
same,Potency,[18],inactive
same,Potency,[19],inactive
O=C1NCCN1,Potency,[1],inactive
same,Potency,[2],inactive
same,Potency,[3],inactive
same,Potency,[4],inactive
same,Potency,[5],inactive
same,Potency,[6],inactive
same,Potency,[7],inactive
same,Potency,[8],inactive
same,Potency,[9],inactive
same,Potency,[10],inactive
same,Potency,[11],inactive
same,Potency,[12],inactive
same,Potency,[13],inactive
same,Potency,[14],inactive
same,Potency,[15],inactive
same,Potency,[16],inactive
same,Potency,[17],inactive
same,Potency,[18],inactive
same,Potency,[19],inactive
CCCCCCCCCCCCCCCCN(C)C,"activity change, negative = cytotoxicity",[1],3.36% [at 8.39 µM]
same,"activity, positive = activation",[2],-0.511% [at 8.39 µM]
same,activity change,[3],"-0.722% [at 5.22 µM, hits give high values]"
same,activation,[4],5.47% [at 6.97 µM]
same,activation,[5],-0.794% [at 5.23 µM]
same,activation,[6],-0.0918% [at 5.99 µM]
same,"activity change, negative = cytotoxicity",[7],-6.23% [at 5.99 µM]
same,"activity change, negative = cytotoxicity",[8],1.34% [at 5.99 µM]
same,"activity change, negative = cytotoxicity",[9],8.26% [at 5.99 µM]
same,activation,[10],9.5% [at 5.99 µM]
same,"activity, negative = inhibition",[11],-3.75% [at 5.62 µM]
same,activation,[12],3.51% [at 7.02 µM]
same,"activity, negative = inhibition",[13],5.3% [at 5.58 µM]
same,activation,[14],0.295% [at 6.97 µM]
same,activation,[15],-1.13% [at 8.39 µM]
same,"activity change, negative = inhibition",[16],1.36% [at 8.39 µM]
same,"activity change, negative = inhibition",[17],-8.88% [at 8.39 µM]
same,activation,[18],-3.52% [at 8.39 µM]
same,"activity change, negative = inhibition",[19],-3.89% [at 8.38 µM]
CCCCN,Potency,[1],inactive
same,Potency,[2],36.3 µM (active)
same,Potency,[3],inactive
same,Potency,[4],inactive
same,Potency,[5],inactive
same,Potency,[6],inactive
same,Potency,[7],inactive
same,Potency,[8],inactive
same,Potency,[9],inactive
same,Potency,[10],inactive
same,Potency,[11],inactive
same,Potency,[13],inactive
same,Potency,[14],inactive
same,Potency,[15],inactive
same,Potency,[16],inactive
same,Potency,[17],inactive
same,Potency,[18],inactive
same,Potency,[19],inactive
CC(=O)/C=C/C=C1/C2CCC(C2)C1(C)C (stereo not drawn),Potency,[1],inactive
same,Potency,[2],inactive
same,Potency,[3],inactive
same,Potency,[4],inactive
same,Potency,[5],inactive
same,Potency,[6],inactive
same,Potency,[7],inactive
same,Potency,[8],inactive
same,Potency,[9],inactive
same,Potency,[10],inactive
same,Potency,[11],inactive
same,Potency,[12],inactive
same,Potency,[14],inactive
same,Potency,[15],inactive
same,Potency,[16],inactive
same,Potency,[17],inactive
same,Potency,[20],inactive
same,Potency,[18],inactive
same,Potency,[19],inactive
CC(=O)c1ccc2c(c1)[C@H](NC(=O)c1ccc(F)cc1)[C@@H](O)C(C)(C)O2,Potency,[1],inactive
same,Potency,[2],inactive
same,Potency,[3],inactive
same,Potency,[4],inactive
same,Potency,[5],inactive
same,Potency,[6],inactive
same,Potency,[7],inactive
same,Potency,[8],inactive
same,Potency,[9],inactive
same,Potency,[10],inactive
same,Potency,[11],inactive
same,Potency,[12],inactive
same,Potency,[13],inactive
same,Potency,[14],inactive
same,Potency,[15],inactive
same,Potency,[16],inactive
same,Potency,[17],inactive
same,Potency,[18],inactive
same,Potency,[19],inactive
